The whole screen tested about 360,000 compounds, of which about 7,300 (2%) were called active. The sample holds actives, similar compounds and a random draw of the others, so the mix is not that of the screen. Values without a mark were called inactive. No stated cut-off is given here; in the data, active means inhibition above about 50%; inactive means the rest.
assay: inhibitors of TWEAK-Fn14 signaling, primary screen, luciferase reporter cells, uHTS (AID 1159606); settings: TWEAK-stimulated Fn14 reporter cells, luciferase luminescence, 8 h; at 10 µM; hits give high values

Question: With `CCN(C(=O)Nc1cccc2ccccc12)c1ccccc1` as the compound, how does the inhibition read?
Answer: 11.9%

Question: With `COc1cc(C(=O)Nn2c(O)c(C3=c4ccccc4=NC3=O)sc2=S)ccc1O` as the compound, how does the inhibition read?
Answer: 4.56%

Question: Which inhibition does the source give for `O=S(=O)(Nc1ccc(O)c2ccccc12)c1ccc(OC(F)(F)F)cc1` here?
Answer: 84.1% (active)

Question: Which inhibition does the source give for `OC(c1ccccc1)(c1ccccc1)C1CCN(CCCOc2ccccc2)CC1` here?
Answer: 1.25%

Question: Which inhibition does the source give for `C(=N\Nc1ccc2ccccc2n1)/c1ccc2c(c1)OCO2` here?
Answer: 86.3% (active)

Question: For `Cc1cc(C)cc(NC(=O)N2CCCCCCC2)c1`, which inhibition is on record?
Answer: -11.9%

Question: For `O=C1OC(/C=C/c2ccccc2)=NC/1=C/c1ccco1`, which inhibition is on record?
Answer: 51% (active)

Question: For `COc1cc2[nH]c(=S)n(CCN3CCCCC3C)c(=O)c2cc1OC` (stereo not given), which inhibition is on record?
Answer: 77.3% (active)

Question: Which inhibition does the source give for `Cc1noc(C)c1C(=O)NCC1COc2ccccc2O1` (stereo not given) here?
Answer: -8.54%

Question: With `O=C(CN1CCN(C2CCS(=O)(=O)C2)CC1)N1N=C(c2ccc(Cl)cc2)CC1c1ccco1` (stereo not given) as the compound, how does the inhibition read?
Answer: 73.8% (active)

Question: Which inhibition does the source give for `CC(CC(=O)O)C(=O)c1ccc(Cl)c([N+](=O)[O-])c1` (stereo not given) here?
Answer: 0.14%

Question: For `OCCNCCOc1ccc(Cl)c(Cl)c1`, which inhibition is on record?
Answer: 5.07%

Question: With `O=C(Nc1ccccc1C(=O)N1CCOCC1)c1ccc(CSc2ccccc2)cc1` as the compound, how does the inhibition read?
Answer: -16.9%

Question: For `N#CCCN(C(=S)Nc1ccc(Cl)c(Cl)c1)C1CCCCC1`, which inhibition is on record?
Answer: 7.89%

Question: Which inhibition does the source give for `Cc1cc(-c2n[nH]c(=S)n2/N=C/C(Br)=C/c2ccccc2)n[nH]1` here?
Answer: 95% (active)

Question: With `O=C(Nc1ccc(OC(F)(F)F)cc1)c1ccc2c(c1)no[n+]2[O-]` as the compound, how does the inhibition read?
Answer: 60.4% (active)

Question: For `CCCc1cc(C(=O)Nc2ccc(C(=O)OC)cc2)cs1`, which inhibition is on record?
Answer: -11.7%

Question: Which inhibition does the source give for `COCC1CCCCN1C(=O)c1cc(COc2ccc(C)c(C)c2)on1` (stereo not given) here?
Answer: -33.8%

Question: Which inhibition does the source give for `O=C(Nc1nc2ccccc2s1)c1ccc2c(c1)OCO2` here?
Answer: 83.7% (active)

Question: Which inhibition does the source give for `CCOC(=O)N1CCC(NC(=O)c2ccc3nc(N4CCOCC4)sc3c2)CC1` here?
Answer: 18.3%

Question: Which inhibition does the source give for `O=c1c2c(nc3nc[nH]n13)CCC2` here?
Answer: 1.33%

Question: Which inhibition does the source give for `CC(C)Oc1ccc(CCc2n[nH]c(=S)n2Cc2ccccc2)cc1` here?
Answer: -6.3%

Question: With `CCCc1nc2scc(-c3ccc(C)cc3)c2c(=O)n1N` as the compound, how does the inhibition read?
Answer: 17.3%

Question: For `CCOc1ccc(NS(=O)(=O)c2ccc(C(=O)NC3CCN(Cc4ccccc4)CC3)cc2)cc1`, which inhibition is on record?
Answer: 10.7%

Question: Which inhibition does the source give for `COc1ccc(-c2ccc3[nH]c4c(c3c2)CCN2C[C@H]3[C@H](C)ON(C)[C@H]3C[C@@H]42)cc1` here?
Answer: 76.2% (active)

Question: Which inhibition does the source give for `CCN(CC)C(=O)[C@H]1C[C@H](CC(=O)NCC23CC4CC(CC(C4)C2)C3)C(=O)N2CCc3c([nH]c4cc(CCC(=O)N(C)C)ccc34)[C@]12C` here?
Answer: 6.21%

Question: Which inhibition does the source give for `CC(=O)OCCN(CCCn1c(-c2ccncc2)nc2ccccc21)c1nc(-c2ccc(C)cc2)cs1` here?
Answer: 4.36%

Question: Which inhibition does the source give for `Cc1cc(C(=O)COC(=O)C2CC2)c(C)n1-c1ccc(F)cc1` here?
Answer: 95.2% (active)

Question: For `CCCCN(C)CCNC(=O)C1CCCN(S(=O)(=O)c2cccc3nsnc23)C1` (stereo not given), which inhibition is on record?
Answer: -0.5%

Question: Which inhibition does the source give for `OC(c1ccccc1)c1nc(-c2cnc3ccccc3c2)cs1` (stereo not given) here?
Answer: 12.8%

Question: Which inhibition does the source give for `CCOC(=O)C(=Cc1ccccc1OC)C(=O)OCC` here?
Answer: 81.9% (active)

Question: For `Cc1ccc(-c2cn3cc(C)ccc3n2)cc1`, which inhibition is on record?
Answer: 105% (active)

Question: Which inhibition does the source give for `COc1ccc(S(=O)(=O)N2CN(CCc3ccc(OC)c(OC)c3)c3nc4ccccc4nc32)cc1` here?
Answer: 14%

Question: For `Nc1nc(SCC(=O)N2CCN(S(=O)(=O)c3ccc(Cl)cc3)CC2)n[nH]1`, which inhibition is on record?
Answer: 4.55%

Question: Which inhibition does the source give for `COc1ccc(-n2c(-c3ccc(Cl)cc3)n[nH]c2=S)c(OC)c1` here?
Answer: 0.97%

Question: With `O=S1(=O)CSCS(=O)(=O)C1` as the compound, how does the inhibition read?
Answer: -11.8%

Question: With `O=C(Nc1ccc(Cl)cn1)c1cnn2cccnc12` as the compound, how does the inhibition read?
Answer: 5.94%

Question: Which inhibition does the source give for `CSc1nc2nc3c(c(=O)n2[nH]1)CCC3` here?
Answer: -0.44%

Question: For `Cc1ccccc1-n1nnc2c(=O)oc3ccccc3c21`, which inhibition is on record?
Answer: -3.42%

Question: With `Cc1sc(NC(=S)NC(=O)c2cccs2)nc1-c1ccc(CC(C)C)cc1` as the compound, how does the inhibition read?
Answer: -5.35%

Question: For `COc1ccccc1Cc1c(-c2ccc(Cl)cc2)nc2c3ccccc3ccn12`, which inhibition is on record?
Answer: -9.82%

Question: For `CCOc1ccc(CN2CCNC(=O)C2CC(=O)NCCCC2CCCC2)cc1` (stereo not given), which inhibition is on record?
Answer: 7.15%

Question: With `Cc1cc(S(=O)(=O)N2CCOCC2)ccc1OCC(=O)N1CCOCC1` as the compound, how does the inhibition read?
Answer: 3.41%

Question: For `CC1CCCN(c2ccc(C(=O)NCCc3ccccc3)cn2)C1` (stereo not given), which inhibition is on record?
Answer: 6.92%

Question: For `Cc1ccc(-c2ccc(CN3C(C)C(=O)N(Cc4cn(CCC5OCCCO5)nn4)CCS3(=O)=O)cc2)cc1` (stereo not given), which inhibition is on record?
Answer: 5.69%

Question: Which inhibition does the source give for `O=c1cc(CO)oc(C(Nc2cccc(C(F)(F)F)c2)c2ccccn2)c1O` (stereo not given) here?
Answer: -5.67%

Question: For `O=C(Nc1ccc2c(c1)OCCO2)C1c2ccccc2OCC(=O)N1Cc1ccccn1` (stereo not given), which inhibition is on record?
Answer: -0.53%

Question: For `CCCCNC(=O)OC1CC2CC1[C@H]1CCCCN1C2=O` (stereo not given in full), which inhibition is on record?
Answer: 7.93%

Question: Which inhibition does the source give for `Cc1ccc(-c2c(C)n([O-])c3c([n+]2=O)CCC3)cc1` here?
Answer: 19%

Question: With `Cc1onc(-c2ccccc2)c1-c1nnc(COC(=O)c2ccc(N(C)C)cc2)o1` as the compound, how does the inhibition read?
Answer: 54.4% (active)

Question: For `CC1Cc2[nH][nH]c(=O)c2C(C2CCCC2)O1` (stereo not given), which inhibition is on record?
Answer: -6.62%

Question: With `CC1=NN(C(=O)CCCc2ccccc2)C(O)(C(F)(F)F)C1` (stereo not given) as the compound, how does the inhibition read?
Answer: -10.4%

Question: With `CC(=NC1CCN(Cc2ccccc2)CC1)c1c(O)[nH]c(=O)[nH]c1=O` as the compound, how does the inhibition read?
Answer: 0.57%

Question: For `Cc1cccc(CCNC(=O)Cn2ncc3c([nH]c4ccc(C)cc43)c2=O)c1`, which inhibition is on record?
Answer: -15.4%

Question: Which inhibition does the source give for `COC(=O)c1[nH]c2ccc(Br)cc2c1NC(=O)Oc1ccccc1` here?
Answer: 5.94%

Question: For `O=C(CN1CCOC1=O)N1CCCC(Nc2ccc(F)c(F)c2)C1` (stereo not given), which inhibition is on record?
Answer: -4.67%

Question: Which inhibition does the source give for `CCOc1cc(/C=N/NC(=O)c2ccncc2)cc(Br)c1O` here?
Answer: -8.09%

Question: Which inhibition does the source give for `CC(=O)N1C(C)c2ccccc2C(C)(C)CC12CCCCC2` (stereo not given) here?
Answer: -11.4%

Question: For `Cc1ccccc1CC1(CO)CCCN(Cc2ccc3c(c2)OCCO3)C1` (stereo not given), which inhibition is on record?
Answer: 6.31%

Question: Which inhibition does the source give for `CC(C)(C)c1ccc(/C=C/C(=O)NCCCn2ccnc2)cc1` here?
Answer: 13.5%
